This is a sample that favours compounds with a hit; in the whole collection about 3.1% have one here.
EWS-Fli inh: EWS/Fli transcriptional activity inhibition; A673 NR0B1-luciferase reporter, viability-normalised; hit rate 0.67% among 350,000; inhibition, % at 12.6 µM; AID 651661;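 active = mean inhibition of at least 50% after viability correction, with every replicate also passing that limit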;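 note: firefly luciferase signal divided by Alamar Blue viability fluorescence both relative to DMSO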
C2C12 statin: protects C2C12 myotubes from simvastatin toxicity. ATP luminescence, 48 h; scaled: DMSO 0, geranylgeraniol control 100. AID 602340. rescue of ATP level, % at 7.49 µM. hit rate 0.78% among 330,000;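 active = mean ATP rescue above about 67%, or every replicate alone reaching that limit, limit read from the data, passing the limit was not always enough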;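 note: myotubes were challenged with 10 µM simvastatin during compound exposure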
Env fusion inh: HIV envelope-mediated fusion inhibition. HeLa-JRFL Env/CEM21 cell fusion, luciferase. inhibition, % at 12.3 µM. hit rate 1.1% among 360,000. AID 651610;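 active = mean replicate inhibition score of at least 50 and every replicate individually at or above 50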;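 note: 0% = plate neutral controls and 100% = maraviroc near 300 nM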
PAX8 inh HTS: PAX8 transcriptional activity inhibition; RMG-I TPO-luciferase reporter, SteadyGlo, 24 h; AID 652154; hit rate 1.2% among 360,000; inhibition, % at 12.6 µM;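 active = mean replicate inhibition at least 60% with every replicate also reaching 60%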;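 note: luciferase light reporting Pax8 driven TPO promoter activity; plate controls were median of neutral control wells for no effect and mitoxantrone controls for full effect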
miR122 inh: blocks miR-122 activity in Huh7 sensor cells; Huh7 miR-122 Renilla luciferase sensor, 48 h; neutral wells = 0, positive control = 100; activation (reporter increase), % at 12.5 µM; hit rate 0.3% among 340,000; AID 602342;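 active = mean replicate activation score at least 90 and every replicate individually at or above 90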;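 note: higher luciferase means less miR-122 activity so hits act as miR-122 inhibitors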
GSIS activator: GLuc luminescence reporter in INS-1E cells, primary screen for activators of glucose-dependent secretion of insulin. INS-1E GLuc reporter insulin secretion, 2-3 h. activation, % at 16.6 µM. hit rate 0.61% among 370,000. AID 743287;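 active = lowest replicate activation of at least 40%, so every replicate reaches that level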;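 note: 0% = median of neutral control wells and 100% = median of IBMX positive control wells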
Active calls of the source: *; i = inactive; ? = inconclusive; · = no result given; [ ] = another dose, or the depositor's remark.

SMILES	EWS-Fli inh	C2C12 statin	Env fusion inh	PAX8 inh HTS	miR122 inh	GSIS activator
COc1ccc2c3c([nH]c2c1)[C@H](CO)N(Cc1ccc(F)cc1)CC31CN(C(=O)NC(C)C)C1	·	·	·	·	·	-6
Cc1sc(NC(=O)Cc2ccc3c(c2)OCO3)nc1-c1ccc2c(c1)CCN2C(=O)c1ccc(F)cc1	·	·	·	·	·	-18
CCCCOC(=O)NC1CCc2cc(OC)c(OC)c(OC)c2-c2ccc(SC)c(=O)cc21 (configuration not stated)	55*	·	-24	79*	?	-19
C[C@@H](NC(=O)C[C@H]1CC[C@@H]2[C@H](COC[C@@H](O)CN2Cc2cc(F)ccc2F)O1)c1ccccc1	-4	30	-1[16.7 µM]	13	5[16.7 µM]	-4
CNC(=O)C[C@@H]1CC[C@@H]2[C@@H](COc3ccc(NC(=O)Nc4ccc(F)c(F)c4)cc3C(=O)N2C)O1	-1	3	-3[16.7 µM]	10	-33[16.7 µM]	7
CN(Cc1ccccc1)S(=O)(=O)c1ccc(S(=O)(=O)N(Cc2ccc(F)cc2)C2CCCC2)cc1	·	-12	58*	·	-2	-26
COc1cccc(CC2CC(=O)N(CCc3ccc4c(c3)OCO4)C2=O)c1 (configuration not stated)	·	12	·	·	-4	-18
CCN1C(=O)[C@@H]2[C@@H](c3ccc(-c4ccc(Cl)c(Cl)c4)cc3)N3CCCC[C@@]3(C(=O)OC)[C@@H]2C1=O	-6	2	63*	3	-4	·
Cc1cc(C(=O)Nc2ccc3c(c2)C(=O)N(C)[C@H]2CC[C@H](CC(=O)Nc4ccc(Cl)cc4)O[C@@H]2CO3)no1	-9	49	·	22	25[16.7 µM]	2
C[C@@H]1CN([C@@H](C)CO)S(=O)(=O)c2ccc(C#CCC3CCCC3)cc2O[C@H]1CN(C)Cc1cccc(C(=O)O)c1	-3	0	-19[16.7 µM]	3	22[16.7 µM]	·
N#C/C(=C\c1ccc2c(c1)OCCO2)C(=O)NC1CCCCC1	-85	·	-9	100*	·	·
N#C/C(=C/c1ccc(Sc2nc3ccccc3[nH]2)o1)c1cccc(Br)c1	·	-14	·	·	2	·
CC(=O)N1CCN(c2ccccc2NC(=O)COc2ccc(Cl)cc2Cl)CC1	·	-4	·	·	-7	·
COc1ccc(Nc2oc(-c3ccc(Cl)cc3)nc2C#N)cc1	·	-30	-199	·	0	·
COc1ccc(C(=O)/C(=C/c2cccs2)c2nc3ccccc3o2)cc1	·	94*	-174	-117	-2	·
CCCCCNC(=O)c1ccc2c(=O)[nH]c3c(C(=O)NCC4CCCO4)sc(=S)n3c2c1 (configuration not stated)	·	118*	43	9	-3	-4
CCN(CC)C(=O)[C@H]1C[C@H](CC(=O)NCCCN(C)C)C(=O)N2CCc3c([nH]c4ccc(Cl)cc34)[C@]12C	-16	-14	-10	1	-4	7
C=CCNC(=O)[C@H]1[C@@H]2C(=O)O[C@@H](c3ccccc3)[C@@H](c3ccccc3)N2[C@@H](c2ccc(OCCO)cc2)[C@]12C(=O)N(C(=O)OCCOC)c1ccc(C#Cc3ccc(OC)cc3)cc12	-9	·	-9[16.7 µM]	27	·	·
COc1ccccc1C(C[N+](=O)[O-])c1c(N)n(C)c(=O)n(C)c1=O (configuration not stated)	23	·	-16	64*	6	-23
CCC(=O)N(C)C[C@@H]1Oc2cc(-c3cccc(F)c3)ccc2S(=O)(=O)N([C@H](C)CO)C[C@H]1C	1	-42	13[16.7 µM]	·	1[16.7 µM]	-1
C[C@@H]1CN([C@H](C)CO)S(=O)(=O)c2ccc(C#CC3CCCC3)cc2O[C@@H]1CN(C)C(=O)c1cccc(F)c1	14	-28	31[16.7 µM]	·	-6[16.7 µM]	-6
Cc1cc2c(cc1C)CSC(c1ccc3ccccc3c1O)SC2	·	·	3	18	·	·
COc1ccc(C(N)=O)cc1N	·	130*	-74	-6	0	7
Cc1noc(C)c1S(=O)(=O)Nc1ccc2c(c1)CC(=O)N([C@H](C)CO)C[C@@H](C)[C@@H](CN(C)Cc1ccc(Cl)c(Cl)c1)O2	-2	97*	-14[16.7 µM]	6	1[16.7 µM]	-18
C[C@@H]1CN([C@@H](C)CO)C(=O)Cc2cc(NC(=O)CCCCCC(=O)Nc3ccccc3N)ccc2O[C@H]1CN(C)Cc1ccc(-c2ccccc2)cc1	-9	94*	12[16.7 µM]	24	-9[16.7 µM]	·
SMILES	EWS-Fli inh	C2C12 statin	Env fusion inh	PAX8 inh HTS	miR122 inh	GSIS activator
N#C/C(=N\Nc1cccc([N+](=O)[O-])c1)C(=O)c1ccc(Br)cc1	26	-119	42	91*	·	11
O=C(NC(=S)Nc1ccc(NC(=O)c2cccs2)cc1)c1cc2ccccc2o1	·	·	4	-17	·	74*
O=C(C[C@H]1CC[C@H]2[C@@H](COC[C@H](O)CN2Cc2cc(F)ccc2F)O1)NCc1ccccc1	5	-15	·	-19	5[16.7 µM]	-9
O=C([C@H]1[C@H](CO)[C@H]2Cn3c(ccc(-c4cccnc4)c3=O)[C@@H]1N2Cc1ccncc1)N1CCOCC1	0	12	·	-12	2[16.7 µM]	-3
C[C@H]1CN([C@@H](C)CO)S(=O)(=O)c2ccc(C#CCN(C)C)cc2O[C@H]1CN(C)Cc1ccc2c(c1)OCO2	18	-4	3[16.7 µM]	-3	7[16.7 µM]	0
COc1cccc(N2CCN(c3ncnc4c3cnn4-c3ccc(C)cc3C)CC2)c1	48	26	?	102*	-6	·
CC(=Nc1ccccc1)C1=C(O)C(Cc2ccc(O)cc2)NC1=O (configuration not stated)	33	·	i	67*	·	-2
CCC(CC)C(=O)Nc1cccc(/C(C)=N/NC(=O)c2ccccc2Cl)c1	·	112*	-67	-7	1	·
Cc1ccc(NS(=O)(=O)c2ccc(-c3ccc(=O)[nH]n3)o2)cc1Cl	-14	137*	-8	-3	15	8
CN(C)S(=O)(=O)c1ccc(Nc2nc(C3CC3)nc3c2nnn3Cc2ccccc2Cl)cc1	·	·	48*	67*	·	0
COc1ccc2sc3c(=O)[nH]c4ccccc4c3c2c1	·	·	·	·	9	103*
CCn1c(SCc2nc3cc(OC)c(OC)cc3c(=O)[nH]2)nc2ccccc21	-4	6	12	11	-1	15
COc1ccccc1N1CCN(C(=O)CSc2nnc3n2C(C)(C)Cc2ccccc2-3)CC1	·	5	74*	·	-22	-29
CC(=O)c1c(C)oc2c1C(=O)c1ccccc1C2=O	·	-78	13	10	-1	9
Cc1ccc(N(NC(=O)C(O)(c2ccccc2)c2ccccc2)C(=O)CCl)cc1	·	·	70*	107*	·	82*
O=C(NCc1nc2ccccc2[nH]1)C1=C[C@@H](c2ccc3c(c2)OCO3)C[C@@H](OCCCCO)O1	0	·	-1[16.7 µM]	10	·	·
CCCCc1nc(N2CCOCC2)c(C#N)c2c1COC(C)(C)C2	·	128*	·	·	-1	·
CC(C)(C)OC(=O)NCc1ccc(CNC(=O)c2[nH]cnc2C(=O)N[C@@H](Cc2ccccc2)C(=O)OC(C)(C)C)cc1	21	·	44	76*	-14	-22
